About 79,000 compounds went through this panel and 15% of them were active in at least one assay; those are over-represented in the sample as a whole. Active and inactive are the calls of the source. Cut-off read from the data, not from the text of the source: active = growth inhibition above about 70%; inactive = the rest.
Legend:
[1] = NCI Yeast Anticancer Drug Screen. Data for the rad52 strain (AID 147);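 note: 0% = growth of vehicle-treated control cultures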; conditions: S. cerevisiae rad52 mutant growth inhibition, stronger effect = higher value
Summary of the method: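 Screen used a yeast mutant impaired in DNA repair. After compound exposure, growth was measured. Values reflect inhibition compared with vehicle-treated cells.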

[2] = NCI Yeast Anticancer Drug Screen. Data for the wt1 strain (AID 149);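 note: 0% = growth of vehicle-treated wt1 cultures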; conditions: S. cerevisiae wt1 strain (SPY 50644) growth inhibition, stronger effect = higher value
Summary of the method: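 Growth inhibition read against vehicle controls after compound exposure of the wt1 yeast strain.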

[3] = NCI Yeast Anticancer Drug Screen. Data for the rad50EPP+ strain (AID 151);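 note: 0% = growth of vehicle-treated control cultures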; conditions: S. cerevisiae rad50 mutant strain, stronger effect = higher value
Summary of the method: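 Exposing the rad50EPP+ strain to each compound, growth was compared with vehicle-only cultures to give inhibition.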

[4] = NCI Yeast Anticancer Drug Screen. Data for the mgt1 strain (AID 153); conditions: S. cerevisiae mgt1 mutant growth inhibition, stronger effect = higher value
Summary of the method: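 Genetically defined yeast (mgt1) treated with compound; inhibition of growth expressed against vehicle-treated controls.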

[5] = NCI Yeast Anticancer Drug Screen. Data for the rad50 strain (AID 155);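 note: 0% = growth of vehicle-only cultures of the same strain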; conditions: S. cerevisiae rad50 strain growth inhibition, stronger effect = higher value
Summary of the method: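 Readout: growth inhibition relative to vehicle-treated cultures. Compound exposure was carried out in a genetically defined yeast strain deficient in DNA damage repair.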

[6] = NCI Yeast Anticancer Drug Screen. Data for the mec2-1 strain (AID 157); conditions: S. cerevisiae mec2-1 strain, stronger effect = higher value
Summary of the method: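 Readout is yeast growth inhibition, normalised to vehicle-treated controls, in the mec2-1 strain exposed to compound.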

[7] = NCI Yeast Anticancer Drug Screen. Data for the sgs1 mgt1 strain (AID 161);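 note: 0% = growth of cultures given vehicle only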; conditions: S. cerevisiae sgs1 mgt1 strain, stronger effect = higher value
Summary of the method: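 This yeast growth screen uses a strain with defined DNA-repair lesions; compound-treated growth is compared with vehicle-treated growth.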

[8] = NCI Yeast Anticancer Drug Screen. Data for the CLN2oe strain (AID 163);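 note: 0% = growth of vehicle-only control cultures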; conditions: S. cerevisiae CLN2oe strain, stronger effect = higher value
Summary of the method: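 Values reflect how much compound exposure reduced yeast growth, referenced to vehicle-exposed cells. Assay organism is a strain with a defined genetic change affecting cell-cycle control.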

[9] = NCI Yeast Anticancer Drug Screen. Data for the cln2 rad14 strain (AID 165);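 note: 0% = growth equal to vehicle treated cultures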; conditions: S. cerevisiae cln2 rad14 strain, stronger effect = higher value
Summary of the method: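 Relative to vehicle controls, growth inhibition of compound-treated cln2 rad14 yeast was recorded.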

[10] = NCI Yeast Anticancer Drug Screen. Data for the bub3 strain (AID 167); conditions: S. cerevisiae bub3 mutant strain, stronger effect = higher value
Summary of the method: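 Readout: yeast growth inhibition, expressed relative to vehicle-only wells. The test organism is a mutant strain from a panel with lesions in DNA repair or checkpoint genes.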

[11] = NCI Yeast Anticancer Drug Screen. Data for the wt2 strain (AID 169);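 note: 0% = growth of vehicle-treated yeast cultures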; conditions: S. cerevisiae wt2 strain growth inhibition, stronger effect = higher value
Summary of the method: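 Values express reduction in yeast growth under compound treatment, referenced to vehicle-treated cells.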

[12] = NCI Yeast Anticancer Drug Screen. Data for the mlh1 strain (AID 171);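 note: 0% = growth of vehicle-treated control cultures of the same strain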; conditions: S. cerevisiae mlh1 strain growth inhibition, stronger effect = higher value
Summary of the method: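 Steps: expose the defined-mutant yeast strain to compound; expose a parallel culture to vehicle; measure growth; express compound effect as inhibition relative to the vehicle culture.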

[13] = NCI Yeast Anticancer Drug Screen. Data for the sgs1 strain (AID 173);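 note: 0% = growth of vehicle-only control cultures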; conditions: S. cerevisiae sgs1 mutant, stronger effect = higher value
Summary of the method: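 Treat defined-mutant yeast with compound; measure growth; calculate inhibition relative to vehicle-treated cells.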

[14] = NCI Yeast Anticancer Drug Screen. Data for the mlh1 rad18 strain (AID 175); conditions: S. cerevisiae mlh1 rad18 strain growth inhibition, stronger effect = higher value
Summary of the method: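 Test agents were incubated with a yeast strain of defined genotype (DNA damage repair defect). Inhibition of growth was derived by comparison with vehicle-exposed cultures.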

[15] = NCI Yeast Anticancer Drug Screen. Data for the rad18 strain (AID 177); conditions: S. cerevisiae rad18 mutant growth inhibition, stronger effect = higher value
Summary of the method: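 A genetically defined yeast mutant impaired in DNA damage repair was treated with test compounds, then its growth was measured against cultures receiving vehicle alone.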

[16] = NCI Yeast Anticancer Drug Screen. Data for the rad14 strain (AID 159);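 note: 0% = growth of vehicle-treated control cultures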; conditions: S. cerevisiae rad14 strain growth inhibition, stronger effect = higher value
Summary of the method: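 Growth inhibition vs vehicle controls; genetically altered yeast strain (DNA damage repair defect) treated with test compounds.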

[17] = at 5.0 µM (retest, dose inferred, filed as 0.5)
[18] = at 50.0 µM (retest, dose inferred, filed as 5.0)

Measured: growth inhibition

Nc1nc(Cl)c(Cl)c(Cl)n1
inactive: [1]; at 1.2 µM 1% | [1]; at 3.7 µM 8% | [1]; at 11.0 µM 32% | [2]; at 1.2 µM -2% | [2]; at 3.7 µM 1% | [2]; at 11.0 µM 14% | [2]; at 33.0 µM 57% | [3]; at 1.2 µM 0% | [3]; at 3.7 µM 34% | [4]; at 1.2 µM 1% | [4]; at 3.7 µM 5% | [4]; at 11.0 µM 20% | [5]; at 1.2 µM 2% | [5]; at 3.7 µM 3% | [5]; [17] 44% | [5]; at 11.0 µM 17% | [5]; at 33.0 µM 51% | [5]; at 50.0 µM 47.3% | [6]; at 1.2 µM 2% | [6]; at 3.7 µM 14% | [6]; [17] 28% | [6]; at 11.0 µM 42% | [7]; [17] 59% | [7]; at 50.0 µM 32.3% | [8]; at 1.2 µM -1% | [8]; at 3.7 µM 0% | [8]; at 11.0 µM 14% | [8]; at 33.0 µM 30% | [9]; [17] 7% | [9]; at 50.0 µM 13.8% | [10]; at 1.2 µM -4% | [10]; at 3.7 µM 1% | [10]; [17] 27% | [10]; at 11.0 µM 18% | [10]; at 50.0 µM -8.05% | [11]; at 1.2 µM 0% | [11]; at 3.7 µM 4% | [11]; at 11.0 µM 17% | [12]; at 1.2 µM -2% | [12]; at 3.7 µM 3% | [12]; at 11.0 µM 18% | [13]; at 1.2 µM 1% | [13]; at 3.7 µM 14% | [13]; at 11.0 µM 45% | [14]; at 50.0 µM 30.4% | [15]; at 1.2 µM 1% | [15]; at 3.7 µM 5% | [15]; at 11.0 µM 19%
active: [1]; at 33.0 µM 88% | [1]; at 100.0 µM 99% | [2]; at 100.0 µM 99% | [3]; at 11.0 µM 89% | [3]; at 33.0 µM 93% | [3]; at 100.0 µM 99% | [4]; at 33.0 µM 90% | [4]; at 100.0 µM 99% | [5]; [18] 100% | [5]; at 100.0 µM 99% | [6]; at 33.0 µM 99% | [6]; [18] 99% | [6]; at 50.0 µM 72.4% | [6]; at 100.0 µM 99% | [7]; [18] 99% | [8]; at 100.0 µM 99% | [9]; [18] 99% | [10]; at 33.0 µM 92% | [10]; [18] 99% | [10]; at 100.0 µM 99% | [11]; at 33.0 µM 80% | [11]; at 100.0 µM 99% | [12]; at 33.0 µM 93% | [12]; at 100.0 µM 99% | [13]; at 33.0 µM 99% | [13]; at 100.0 µM 99% | [14]; [17] 80% | [14]; [18] 99% | [15]; at 33.0 µM 77% | [15]; at 100.0 µM 99%

OC1(c2ccccc2)CSC2=Nc3ccccc3C3CCN1N23 (stereo unspecified)
active: [1]; at 100.0 µM 91% | [2]; at 100.0 µM 95% | [4]; at 100.0 µM 94% | [5]; at 100.0 µM 92% | [6]; at 100.0 µM 93% | [16]; at 100.0 µM 94% | [7]; at 50.0 µM 80.2% | [10]; at 50.0 µM 73.7% | [10]; at 100.0 µM 91% | [11]; at 100.0 µM 94% | [12]; at 100.0 µM 93% | [13]; at 100.0 µM 94% | [14]; [18] 78% | [14]; at 50.0 µM 80.7% | [15]; at 100.0 µM 92%
inactive: [1]; at 1.2 µM -41% | [1]; at 3.7 µM -50% | [1]; at 11.0 µM -45% | [1]; at 33.0 µM -29% | [2]; at 1.2 µM -82% | [2]; at 3.7 µM -83% | [2]; at 11.0 µM -89% | [2]; at 33.0 µM -33% | [3]; at 1.2 µM -29% | [3]; at 3.7 µM -40% | [3]; at 11.0 µM -47% | [3]; at 33.0 µM -22% | [3]; at 100.0 µM 66% | [4]; at 1.2 µM -45% | [4]; at 3.7 µM -43% | [4]; at 11.0 µM -38% | [4]; at 33.0 µM 57% | [5]; at 1.2 µM -66% | [5]; at 3.7 µM -75% | [5]; [17] 24% | [5]; at 11.0 µM -61% | [5]; at 33.0 µM -20% | [5]; [18] 47% | [5]; at 50.0 µM 51.5% | [6]; at 1.2 µM -86% | [6]; at 3.7 µM -71% | [6]; [17] 12% | [6]; at 11.0 µM -91% | [6]; at 33.0 µM -21% | [6]; [18] 40% | [6]; at 50.0 µM 43.7% | [16]; at 1.2 µM -51% | [16]; at 3.7 µM -32% | [16]; at 11.0 µM -36% | [16]; at 33.0 µM 13% | [7]; [17] 27% | [7]; [18] 51% | [9]; [17] 25% | [9]; [18] 40% | [9]; at 50.0 µM 16.4% | [10]; at 1.2 µM -56% | [10]; at 3.7 µM -54% | [10]; [17] 19% | [10]; at 11.0 µM -43% | [10]; at 33.0 µM 58% | [10]; [18] 11% | [11]; at 1.2 µM -47% | [11]; at 3.7 µM -39% | [11]; at 11.0 µM -34% | [11]; at 33.0 µM -1% | [12]; at 1.2 µM -81% | [12]; at 3.7 µM -100% | [12]; at 11.0 µM -63% | [12]; at 33.0 µM 58% | [13]; at 1.2 µM -23% | [13]; at 3.7 µM -55% | [13]; at 11.0 µM -42% | [13]; at 33.0 µM 18% | [14]; [17] 23% | [15]; at 1.2 µM -65% | [15]; at 3.7 µM -55% | [15]; at 11.0 µM -70% | [15]; at 33.0 µM -21%

Source: PubChem BioAssay (NCI)
